# Results taken from PubChem BioAssay (NCI).
# The panel holds about 79,000 compounds, 15% with a hit somewhere; the sample as a whole holds those more often. Values without a mark were called inactive. Active and inactive are the calls of the source. No stated cut-off is given here; in the data, active means growth inhibition above about 70%; inactive means the rest.
# Key:
# [1] = NCI Yeast Anticancer Drug Screen. Data for the rad52 strain (AID 147);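 further: 0% = growth of vehicle-treated control cultures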; details: S. cerevisiae rad52 mutant growth inhibition, active compounds read high
# How it was run: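 Here a repair-compromised yeast strain receives each compound; its growth is then quantified and normalised to vehicle-only controls.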
# [2] = NCI Yeast Anticancer Drug Screen. Data for the wt1 strain (AID 149);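 further: 0% = growth of vehicle-treated wt1 cultures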; details: S. cerevisiae wt1 strain (SPY 50644) growth inhibition, active compounds read high
# How it was run: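 Measured: growth of wt1 yeast under compound versus vehicle treatment, reported as inhibition.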
# [3] = NCI Yeast Anticancer Drug Screen. Data for the rad50EPP+ strain (AID 151);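 further: 0% = growth of vehicle-treated control cultures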; details: S. cerevisiae rad50 mutant strain, active compounds read high
# How it was run: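 Read-out is yeast growth inhibition relative to vehicle; cells used were the rad50EPP+ strain.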
# [4] = NCI Yeast Anticancer Drug Screen. Data for the mgt1 strain (AID 153); details: S. cerevisiae mgt1 mutant growth inhibition, active compounds read high
# How it was run: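 Measured: inhibition of mgt1 yeast growth by compound, normalized to vehicle-treated cultures.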
# [5] = NCI Yeast Anticancer Drug Screen. Data for the rad50 strain (AID 155);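 further: 0% = growth of vehicle-only cultures of the same strain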; details: S. cerevisiae rad50 strain growth inhibition, active compounds read high
# How it was run: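 Growth of the mutant yeast was measured after compound exposure and referenced to vehicle-treated cultures.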
# [6] = NCI Yeast Anticancer Drug Screen. Data for the mec2-1 strain (AID 157); details: S. cerevisiae mec2-1 strain, active compounds read high
# How it was run: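 Using mec2-1 yeast: add compound, measure growth, express inhibition versus vehicle-treated cultures.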
# [7] = NCI Yeast Anticancer Drug Screen. Data for the rad14 strain (AID 159);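 further: 0% = growth of vehicle-treated control cultures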; details: S. cerevisiae rad14 strain growth inhibition, active compounds read high
# How it was run: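 Here, inhibition of yeast growth was measured after compound exposure, using a strain with a genetic defect in DNA damage repair and vehicle-treated cultures as the reference.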
# [8] = NCI Yeast Anticancer Drug Screen. Data for the sgs1 mgt1 strain (AID 161);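 further: 0% = growth of cultures given vehicle only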; details: S. cerevisiae sgs1 mgt1 strain, active compounds read high
# How it was run: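 Compounds are added to genetically altered yeast, and growth is compared with cultures given vehicle alone to give percent inhibition.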
# [9] = NCI Yeast Anticancer Drug Screen. Data for the cln2 rad14 strain (AID 165);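 further: 0% = growth equal to vehicle treated cultures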; details: S. cerevisiae cln2 rad14 strain, active compounds read high
# How it was run: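 Yeast strain cln2 rad14, bearing defects in cell cycle control and DNA repair, serves as the test system; values reflect growth inhibition compared with vehicle.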
# [10] = NCI Yeast Anticancer Drug Screen. Data for the bub3 strain (AID 167); details: S. cerevisiae bub3 mutant strain, active compounds read high
# How it was run: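 Whole-cell yeast assay. The mutant strain was incubated with compounds, and growth inhibition was determined by comparison with vehicle-treated cells.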
# [11] = NCI Yeast Anticancer Drug Screen. Data for the mlh1 strain (AID 171);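 further: 0% = growth of vehicle-treated control cultures of the same strain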; details: S. cerevisiae mlh1 strain growth inhibition, active compounds read high
# How it was run: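 A yeast strain with a defined genetic lesion serves as the test organism. Cultures receive compound or vehicle, and growth is measured.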
# [12] = NCI Yeast Anticancer Drug Screen. Data for the sgs1 strain (AID 173);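 further: 0% = growth of vehicle-only control cultures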; details: S. cerevisiae sgs1 mutant, active compounds read high
# How it was run: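 A genetically defined yeast mutant is incubated with the test compound, and its growth is compared to that of the same strain given vehicle.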
# [13] = NCI Yeast Anticancer Drug Screen. Data for the mlh1 rad18 strain (AID 175); details: S. cerevisiae mlh1 rad18 strain growth inhibition, active compounds read high
# How it was run: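 Steps: expose repair-defective yeast to compound; measure growth; express inhibition against vehicle-treated controls.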
# [14] = NCI Yeast Anticancer Drug Screen. Data for the rad18 strain (AID 177); details: S. cerevisiae rad18 mutant growth inhibition, active compounds read high
# How it was run: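 Measured value is growth inhibition of a yeast strain bearing a DNA repair alteration, referenced to vehicle-treated cells.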
# [15] = at 5.0 µM (retest, dose inferred, filed as 0.5)
# [16] = at 50.0 µM (retest, dose inferred, filed as 5.0)
smiles,measurement,setting,value
CCCCN(CCC#N)c1ccc(/C=C/c2ccnc3ccccc23)cc1,growth inhibition,[1]; at 1.2 µM,-6%
same,growth inhibition,[1]; at 3.7 µM,-9%
same,growth inhibition,[1]; at 11.0 µM,-9%
same,growth inhibition,[1]; at 33.0 µM,63%
same,growth inhibition,[1]; at 100.0 µM,79% (active)
same,growth inhibition,[2]; at 1.2 µM,-6%
same,growth inhibition,[2]; at 3.7 µM,-10%
same,growth inhibition,[2]; at 11.0 µM,-13%
same,growth inhibition,[2]; at 33.0 µM,66%
same,growth inhibition,[2]; at 100.0 µM,85% (active)
same,growth inhibition,[3]; at 1.2 µM,-3%
same,growth inhibition,[3]; at 3.7 µM,7%
same,growth inhibition,[3]; at 11.0 µM,30%
same,growth inhibition,[3]; at 33.0 µM,38%
same,growth inhibition,[3]; at 100.0 µM,26%
same,growth inhibition,[4]; at 1.2 µM,-6%
same,growth inhibition,[4]; at 3.7 µM,-9%
same,growth inhibition,[4]; at 11.0 µM,0%
same,growth inhibition,[4]; at 33.0 µM,62%
same,growth inhibition,[4]; at 100.0 µM,76% (active)
same,growth inhibition,[5]; at 1.2 µM,-4%
same,growth inhibition,[5]; at 3.7 µM,-7%
same,growth inhibition,[5]; [15],36%
same,growth inhibition,[5]; at 11.0 µM,-6%
same,growth inhibition,[5]; at 33.0 µM,46%
same,growth inhibition,[5]; [16],30%
same,growth inhibition,[5]; at 50.0 µM,-15.1%
same,growth inhibition,[5]; at 100.0 µM,72% (active)
same,growth inhibition,[6]; at 1.2 µM,-9%
same,growth inhibition,[6]; at 3.7 µM,-10%
same,growth inhibition,[6]; [15],4%
same,growth inhibition,[6]; at 11.0 µM,-9%
same,growth inhibition,[6]; at 33.0 µM,45%
same,growth inhibition,[6]; [16],80% (active)
same,growth inhibition,[6]; at 50.0 µM,-6.1%
same,growth inhibition,[6]; at 100.0 µM,80% (active)
same,growth inhibition,[7]; at 1.2 µM,-8%
same,growth inhibition,[7]; at 3.7 µM,-10%
same,growth inhibition,[7]; at 11.0 µM,-5%
same,growth inhibition,[7]; at 33.0 µM,-1%
same,growth inhibition,[7]; at 100.0 µM,56%
same,growth inhibition,[8]; [15],-11%
same,growth inhibition,[8]; [16],77% (active)
same,growth inhibition,[8]; at 50.0 µM,14.9%
same,growth inhibition,[9]; [15],2%
same,growth inhibition,[9]; [16],12%
same,growth inhibition,[9]; at 50.0 µM,-9.8%
same,growth inhibition,[10]; at 1.2 µM,-7%
same,growth inhibition,[10]; at 3.7 µM,-14%
same,growth inhibition,[10]; [15],-7%
same,growth inhibition,[10]; at 11.0 µM,-13%
same,growth inhibition,[10]; at 33.0 µM,-3%
same,growth inhibition,[10]; [16],73% (active)
same,growth inhibition,[10]; at 50.0 µM,-8.45%
same,growth inhibition,[10]; at 100.0 µM,53%
same,growth inhibition,[11]; at 1.2 µM,-3%
same,growth inhibition,[11]; at 3.7 µM,-6%
same,growth inhibition,[11]; at 11.0 µM,10%
same,growth inhibition,[11]; at 33.0 µM,55%
same,growth inhibition,[11]; at 100.0 µM,76% (active)
same,growth inhibition,[12]; at 1.2 µM,-4%
same,growth inhibition,[12]; at 3.7 µM,-5%
same,growth inhibition,[12]; at 11.0 µM,17%
same,growth inhibition,[12]; at 33.0 µM,73% (active)
same,growth inhibition,[12]; at 100.0 µM,84% (active)
same,growth inhibition,[13]; [15],16%
same,growth inhibition,[13]; [16],74% (active)
same,growth inhibition,[13]; at 50.0 µM,11.7%
same,growth inhibition,[14]; at 1.2 µM,-3%
same,growth inhibition,[14]; at 3.7 µM,-3%
same,growth inhibition,[14]; at 11.0 µM,1%
same,growth inhibition,[14]; at 33.0 µM,32%
same,growth inhibition,[14]; at 100.0 µM,77% (active)
